Data: PubChem BioAssay (EPA / NIEHS)
“And” between values parts separate entries of the source, which are not always exact repeats. Equal entries are not always repeated. The source made the active and inactive calls. Rule for the calls: active = hit-call score of the fitted dose curve at least 0.9, where 1 is the maximum; inactive = score below 0.9.

The molecules below were run on Fatty acid synthase (Homo sapiens) (UniProt P49327) (assay: LTEA_HepaRG_FASN: Life Technologies and Expression Analysis (LTEA) Assay for Fatty Acid Synthase (FASN) using HepaRG (AID 2283448)). Conditions: mRNA level, 48 h; actives raise or lower the signal.
Sequence of Fatty acid synthase (Homo sapiens) (P49327 whole entry, looked up): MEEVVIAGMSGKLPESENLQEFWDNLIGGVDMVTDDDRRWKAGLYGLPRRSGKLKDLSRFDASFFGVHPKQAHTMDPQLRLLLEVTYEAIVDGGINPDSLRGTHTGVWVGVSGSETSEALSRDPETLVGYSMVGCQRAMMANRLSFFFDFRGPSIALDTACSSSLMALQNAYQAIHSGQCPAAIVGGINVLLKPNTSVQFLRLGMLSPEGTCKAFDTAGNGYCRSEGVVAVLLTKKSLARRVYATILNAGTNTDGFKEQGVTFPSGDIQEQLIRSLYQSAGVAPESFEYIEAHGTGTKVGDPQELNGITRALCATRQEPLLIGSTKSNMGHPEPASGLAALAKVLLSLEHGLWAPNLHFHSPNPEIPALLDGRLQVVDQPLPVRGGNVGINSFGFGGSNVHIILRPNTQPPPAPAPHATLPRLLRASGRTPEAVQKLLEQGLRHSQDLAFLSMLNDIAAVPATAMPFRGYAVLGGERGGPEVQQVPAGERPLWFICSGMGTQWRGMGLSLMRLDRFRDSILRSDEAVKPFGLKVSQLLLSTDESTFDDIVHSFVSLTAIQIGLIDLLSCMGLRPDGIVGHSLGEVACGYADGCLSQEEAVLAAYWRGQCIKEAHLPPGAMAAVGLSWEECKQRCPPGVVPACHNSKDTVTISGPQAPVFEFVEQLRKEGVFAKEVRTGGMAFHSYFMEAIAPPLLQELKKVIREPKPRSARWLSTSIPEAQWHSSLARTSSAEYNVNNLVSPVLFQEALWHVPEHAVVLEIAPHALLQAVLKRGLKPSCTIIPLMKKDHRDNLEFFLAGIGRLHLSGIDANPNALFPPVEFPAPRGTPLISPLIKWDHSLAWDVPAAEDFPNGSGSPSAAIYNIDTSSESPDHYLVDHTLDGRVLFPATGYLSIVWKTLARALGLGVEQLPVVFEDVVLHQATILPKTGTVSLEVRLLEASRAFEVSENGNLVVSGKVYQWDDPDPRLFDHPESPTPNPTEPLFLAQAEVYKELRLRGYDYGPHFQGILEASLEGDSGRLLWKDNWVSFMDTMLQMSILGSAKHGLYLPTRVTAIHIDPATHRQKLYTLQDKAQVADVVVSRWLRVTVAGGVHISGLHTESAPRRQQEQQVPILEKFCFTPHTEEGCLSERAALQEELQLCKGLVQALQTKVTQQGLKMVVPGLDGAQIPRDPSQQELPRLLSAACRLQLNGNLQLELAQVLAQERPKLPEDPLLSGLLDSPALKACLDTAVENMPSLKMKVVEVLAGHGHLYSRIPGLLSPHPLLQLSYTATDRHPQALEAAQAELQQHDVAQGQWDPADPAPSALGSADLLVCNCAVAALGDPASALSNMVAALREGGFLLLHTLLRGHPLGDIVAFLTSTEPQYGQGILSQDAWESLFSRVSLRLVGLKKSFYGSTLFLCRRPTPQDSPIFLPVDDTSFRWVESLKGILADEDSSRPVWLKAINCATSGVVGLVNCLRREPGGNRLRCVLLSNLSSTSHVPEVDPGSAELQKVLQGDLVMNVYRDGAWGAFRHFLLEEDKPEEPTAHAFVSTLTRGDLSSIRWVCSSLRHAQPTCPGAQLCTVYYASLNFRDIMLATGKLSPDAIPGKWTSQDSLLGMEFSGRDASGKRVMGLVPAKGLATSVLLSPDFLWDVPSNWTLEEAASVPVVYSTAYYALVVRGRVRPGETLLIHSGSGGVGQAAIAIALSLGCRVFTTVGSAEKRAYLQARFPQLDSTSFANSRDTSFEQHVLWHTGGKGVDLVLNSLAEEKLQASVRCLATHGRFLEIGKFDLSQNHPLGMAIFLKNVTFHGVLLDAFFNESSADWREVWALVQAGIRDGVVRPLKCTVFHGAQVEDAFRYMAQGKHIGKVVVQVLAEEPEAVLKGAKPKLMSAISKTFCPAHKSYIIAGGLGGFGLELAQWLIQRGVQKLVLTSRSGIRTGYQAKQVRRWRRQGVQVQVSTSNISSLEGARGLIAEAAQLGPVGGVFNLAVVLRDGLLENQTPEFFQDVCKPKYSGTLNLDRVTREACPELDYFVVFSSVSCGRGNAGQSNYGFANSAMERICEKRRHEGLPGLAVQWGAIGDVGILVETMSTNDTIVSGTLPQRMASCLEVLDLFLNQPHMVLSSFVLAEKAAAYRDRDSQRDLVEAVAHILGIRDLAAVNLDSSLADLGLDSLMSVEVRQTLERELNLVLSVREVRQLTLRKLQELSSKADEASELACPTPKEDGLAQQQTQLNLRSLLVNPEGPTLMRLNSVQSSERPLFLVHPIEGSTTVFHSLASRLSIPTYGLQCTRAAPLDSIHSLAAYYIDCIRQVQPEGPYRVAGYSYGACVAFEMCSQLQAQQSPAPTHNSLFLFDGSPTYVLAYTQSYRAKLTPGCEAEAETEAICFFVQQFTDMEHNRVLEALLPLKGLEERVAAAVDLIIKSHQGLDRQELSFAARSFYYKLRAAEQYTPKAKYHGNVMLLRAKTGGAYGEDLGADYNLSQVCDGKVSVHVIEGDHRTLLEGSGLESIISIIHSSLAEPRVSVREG
Experimental: LTEA_HepaRG is a cell based, multiplexed-readout assay that uses HepaRG, a human liver cell line, with measurements taken at 48 hours after chemical dosing on a 96-well plate.LTEA_HepaRG_FASN is one of 102 assay component(s) measured in the LTEA HepaRG cell culture assay. It is a marker of Steatosis.Data from the assay component LTEA_HepaRG_FASN was analyzed into 1 endpoint. This assay endpoint, LTEA_HepaRG_FASN, was analyzed with bidirectional fitting relative to DMSO as the negative control and baseline of activity. Using a type of inducible reporter, measures of mRNA induction for gain or loss-of-signal activity can be used to understand regulation of transcription factor activity. To generalize the intended target to other relatable targets, this assay endpoint is annotated to the lyase intended target family, where the subfamily is fatty acid synthase.
A total of 1060 chemcials from the ToxCast library were tested in eight-point concentration-response experiments. Cell culture and cytotoxicity assays were conducted at Thermo Fisher Scientific's Custom Services facility (Madison, WI). A single lot of human HepaRG cells (Thermo Fisher Scientific, Frederick, MD) was used for the cell culture experiments. 96-well format collagen type I coated plates of human HepaRG cells were prepared using established methods. Briefly, cryopreserved HepaRG cells were thawed, plated at a density of approximately 100,000 cells/well in HepaRG Thaw, Plate, and General Purpose media (HPRG770, Thermo Fisher Scientific), and incubated for 48 hours. 0.5% DMSO was selected as vehicle control to balance the requisite need of DMSO in HepaRG cultures to maintain differentiation (for example, baseline metabolism, proportions of hepatocytes vs. cholangiocytes), while enabling further hepatic receptor pathway activation (for example, PXR and CAR) in response to chemical exposure. 48 hours after plating, the culture medium was replaced with HepaRG Serum-Free Incudtion Media. Cells were exposed to each test chemical in duplicate and maintained in CO2 incubators for another 48 hours. Chemical plates were thawed to room temperature and 200x concentrations of treatment groups were prepared. 8-point conentration-reponse curves were made with the highest exposure at 100 uM, followed by half-log dilutions, all in 0.5% DMSO. Each test plate contained variouse controls, induction positive controls (1mM phenobarbital), cytotoxicity positive controls ([…] aflatoxin B1), vehicle controls (0.5% DMSO), and total lysis controls (0.5% DMSO). Cell morphology images were taken using an Essen IncuCyte FLR automated microscope, with six 96-well plates imaged in about 24 minutes. Images were captured and exported and JPEG files. Spent culture media was transfered to black-well plates for the LDH assay, and remaining media was sorted at -80 C for later use. Cells were treated with RLT buffer and frozen until shipped for gene expression analysis. Total RNA was isolated from the cell suspension in 75 uL of Buffer RLT (Qiagen, Germantown, MD 20874) by Quintiles/Expression Analysis (Durham, NC) using a custom isolation procedure. Total RNA from each plate well was transferred to a preamplification plate. Fluidigm's 96.96 Dynamic ArrayTM (Fluidigm, Amsterdam, the Netherlands) technology was used for gene expression analyses by quantitative reverse transcription polymerase chain reaction (qRT-PCR, performed by Quintiles/Expression Analysis, Durham, NC)89. Standard TaqManTM Assays (Applied Biosystems/ThermoFisher Scientific, Foster City, CA) were used to assess the expression of 93 genes selected based on their selectivity and sensitivity to important hepatic receptors known to be modulated by environmental chemicals; importance in human hepatocyte functionality; and hepatotoxicity. […]

| Compound | outcome | AC50 |
| --- | --- | --- |
| O=C(c1ccccc1)C1CCCCC1 | inactive | – |
| CCOC(=O)COc1cc(-n2ncc(C(F)(F)F)c(C)c2=O)c(F)cc1Cl | inactive | – |
| CCCN(CCC)C(=O)SCC | inactive | – |
| CCCCCOC(=O)COc1cc(N2C(=O)C3=C(CCCC3)C2=O)c(F)cc1Cl | inactive | – |
| CC1(C)C(C=C(Cl)Cl)C1C(=O)OCc1cccc(Oc2ccccc2)c1 (stereo not given) | inactive | – |
| CCCCOC(=O)C(C)Oc1ccc(Oc2ccc(C(F)(F)F)cn2)cc1 (stereo not given) | inactive | – |
| COC(=O)c1ccccc1C(=O)O | inactive | – |
| Oc1ccc(C(c2ccc(O)cc2)C(Cl)(Cl)Cl)cc1 | – | 88.8 µM (active) |
| C[C@]12CC[C@@H]3c4ccc(O)cc4C[C@@H](CCCCCCCCCS(=O)CCCC(F)(F)C(F)(F)F)[C@H]3[C@@H]1CC[C@@H]2O (stereo not given in full) | inactive | – |
| CCN(Cc1c(F)cccc1Cl)c1c([N+](=O)[O-])cc(C(F)(F)F)cc1[N+](=O)[O-] | – | 50 µM (active) |
| c1ccc2[nH]c(-c3cscn3)nc2c1 | inactive | – |
| O=C(O)c1ccccc1 | inactive | – |
| S=C([S-])NCCNC(=S)[S-].[Mn+2] | – | 2.55 µM (active) |
| CC(C)CCCCCCc1ccc(O)cc1 | inactive | – |
| CCC(C)OC(=O)N1CCCCC1CCO (stereo not given) | inactive | – |
| CC(=O)S[C@@H]1CC2=CC(=O)CC[C@]2(C)[C@H]2CC[C@@]3(C)[C@@H](CC[C@@]34CCC(=O)O4)[C@H]12 | – | 37.3 µM (active) |
| CN(C)C(=O)Nc1ccc(Cl)c(Cl)c1 | – | 20.3 µM (active) |
| CSC(=O)c1cccc2nnsc12 | inactive | – |
| S=C(S)NCCNC(=S)S.[Mn+2].[S-]C([S-])=NCCN=C([S-])[S-].[Zn+2] | – | 1.14 µM (active) and 714 nM (active) and 1.11 µM (active) |
| Cc1nn(C)c(Oc2ccccc2)c1C=NOCc1ccc(C(=O)OC(C)(C)C)cc1 | inactive | – |

| Compound | outcome | AC50 |
| --- | --- | --- |
| CCNc1nc(N)nc(Cl)n1 | inactive | – |
| N#CSCSc1nc2ccccc2s1 | – | 68.3 µM (active) |
| CCCCC(CC)COC(=O)c1ccccc1C(=O)O (stereo not given) | inactive | – |
| CCCCC(CC)CN1C(=O)C2C3C=CC(C3)C2C1=O (stereo not given) | – | 34.6 µM (active) |
| CCCCOC(=O)[C@@H](C)Oc1ccc(Oc2ccc(C(F)(F)F)cn2)cc1 | inactive | – |
| CC(=O)[C@H]1CC[C@H]2[C@@H]3CCC4=CC(=O)CC[C@]4(C)[C@H]3CC[C@]12C | – | 82.1 µM (active) |
| COc1c(Cl)ccc(Cl)c1C(=O)O | inactive | – |
| COC(=O)CSc1cc(N=c2sc(=O)n3n2CCCC3)c(F)cc1Cl | inactive | – |
| c1ccc(Nc2ccccc2)cc1 | inactive | – |
| C[C@]12C[C@H](O)[C@H]3[C@@H](CCC4=CC(=O)CC[C@@]43C)[C@@H]1CC[C@@H]2C(=O)CO | inactive | – |
| O=C(Nc1ccc([N+](=O)[O-])cc1Cl)c1cc(Cl)ccc1O | – | 2.94 µM (active) |
| CCCCOCCOCCOCc1cc2c(cc1CCC)OCO2 | inactive | – |
| CCOC(=O)c1ccc(O)cc1 | inactive | – |
| C#CCOC(=O)[C@@H](C)Oc1ccc(Oc2ncc(Cl)cc2F)cc1 | – | 13.3 µM (active) |
| CCOC(=O)C(C)Oc1ccc(Oc2cnc3cc(Cl)ccc3n2)cc1 (stereo not given) | – | 43 µM (active) |
| CCCOC(=O)c1ccc(C(=O)OCCC)nc1 | inactive | – |
| O=C(O)C1(C(=O)Nc2ccc(Cl)cc2Cl)CC1 | – | 69.8 µM (active) |
| CCOC(=O)C(C)Oc1ccc(Oc2nc3ccc(Cl)cc3o2)cc1 (stereo not given) | inactive | – |
| CC(C)(C)[C@@H](O)[C@@H](Cc1ccc(Cl)cc1)n1cncn1 | – | 50 µM (active) |
| COC(=O)c1ccc(I)cc1S(=O)(=O)NC(=O)Nc1nc(C)nc(OC)n1 | inactive | – |
